Records with an inconclusive call do not appear. Entries that show only a call come without a potency. Values without a mark were called inactive. Activity calls are given as the source filed them. Calls follow the shape of the dose curve; as a rule, active = well fitted curve in the direction sought with a large enough effect; inconclusive = small, poorly fitted or top-dose-only effect, or another doubt; inactive = no such curve, though single readings can be large; an effect the other way counts as inactive or inconclusive.
Experiments:
[1] = target: Aldehyde dehydrogenase, mitochondrial (Homo sapiens) (UniProt P05091); test: qHTS for Inhibitors of the Aldehyde Dehydrogenase Family (ALDH2) Primary screen (AID 2061308); also: nearly all actives have a fitted effect of over 55% in size
[2] = target: Retinaldehyde dehydrogenase 3 (Homo sapiens) (UniProt P47895); test: qHTS for Inhibitors of the Aldehyde Dehydrogenase Family (ALDH1A3) Primary screen (AID 2061315)

Question: For `Cc1nc(NCc2ccccc2)c2nc(-c3ccccc3)n(CCCN3CCCCC3C)c2n1` (stereo not drawn), which Potency [1] is on record?
Answer: Its Potency is “inactive”.

Question: And the Potency [2]?
Answer: The Potency was “inactive”.

Question: What does the source list for `CCOC(=O)CCC(=O)Nc1ncnc2c1C(c1ccccc1)c1c(ccc3ccccc13)O2` (stereo not drawn)?
Answer: Potency [1]: inactive; Potency [2]: inactive

Question: What does the source list for `O=[S+]([O-])(c1ccc2c(c1)OCCO2)N1CCN([S+](=O)([O-])c2ccc(F)cc2Cl)CC1`?
Answer: Potency [1]: inactive; Potency [2]: inactive

Question: How did the Potency [1] turn out when `COCCNc1nc(C)nc2c1nc(-c1ccccc1)n2CCN1CCCCC1` was run?
Answer: The Potency was “inactive”.

Question: What about the Potency [2] of the same molecule?
Answer: Its Potency is “inactive”.

Question: How did the Potency [1] turn out when `COc1ccccc1C1=Nn2c(nnc2-c2ccccc2C)SC1` was run?
Answer: The Potency was “inactive”.

Question: And the Potency [2]?
Answer: The Potency was “inactive”.

Question: With `C[C@@H]1O[C@@H](O[C@H]2[C@H](OC(=O)[C@]34CCC(C)(C)C[C@H]3C3=CCC5[C@@]6(C)C[C@H](O)[C@H](O[C@@H]7O[C@H](CO)[C@@H](O)[C@H](O)[C@H]7O)[C@](CO)(C(=O)O)C6CC[C@@]5(C)[C@]3(C)C[C@H]4O)OC[C@H](O)[C@@H]2O)[C@H](O)[C@H](O)[C@H]1O[C@@H]1OC[C@@H](O)[C@H](O[C@@H]2OC[C@](O)(CO)[C@H]2O)[C@H]1O` (stereo partly drawn) as the molecule, how does the activity change, negative = inhibition [1] read?
Answer: Its activity change, negative = inhibition is 7.32% [at 11.2 µM].

Question: And the activity change, negative = inhibition [2]?
Answer: The activity change, negative = inhibition was 18.8% [at 11.2 µM].

Question: What does the source list for `C=C1C[C@]23C[C@@]1(O)CC[C@H]2[C@@]12C=C[C@H](O)[C@@](C)(C(=O)O1)[C@H]2[C@@H]3C(=O)O`?
Answer: Potency [1]: inactive; Potency [2]: inactive

Question: With `Cc1ccc(NS(=O)(=O)c2ccc3c(c2)CCCC(=O)N3)cc1C` as the molecule, how does the Potency [1] read?
Answer: Its Potency is “inactive”.

Question: And the Potency [2]?
Answer: The Potency was “inactive”.

Question: Which Potency [1] does the source give for `Cc1cccc(NC(=O)CN2CCC(c3ccccn3)CC2)c1` here?
Answer: Its Potency is “inactive”.

Question: What about the Potency [2] of the same molecule?
Answer: The Potency was “inactive”.

Question: Which results are given for `CCCC1CCN(C(=O)CC(c2ccc3c(c2)OCO3)c2c(O)cc(OC)cc2OC)C1` (stereo not drawn)?
Answer: Potency [1]: inactive; Potency [2]: inactive

Question: Which results are given for `CC(=O)NC(c1ccco1)c1cc(F)c2cccnc2c1O` (stereo not drawn)?
Answer: Potency [1]: inactive; Potency [2]: inactive

Question: Which results are given for `Fc1cnc(-c2ccccc2C(F)F)nc1NCc1ccc(-n2ccnn2)cc1`?
Answer: Potency [1]: inactive; Potency [2]: inactive

Question: Which results are given for `Cc1cc(NC(=O)Nc2nnc(-c3cccnc3)s2)ccc1Br`?
Answer: Potency [1]: inactive; Potency [2]: inactive

Question: What does the source list for `CC(C)N1CCc2c(sc(NC(=O)C(F)F)c2-c2nc3ccccc3s2)C1`?
Answer: Potency [1]: inactive; Potency [2]: inactive

Question: Which results are given for `CCC(=O)NC(c1cccs1)c1cc(Cl)c2cccnc2c1O` (stereo not drawn)?
Answer: Potency [1]: inactive; Potency [2]: inactive

Question: Which Potency [1] does the source give for `O=S(=O)(c1cccc(Br)c1)N1CCN(S(=O)(=O)c2ccc3c(c2)OCCO3)CC1` here?
Answer: The Potency was “inactive”.

Question: And the Potency [2]?
Answer: Its Potency is “inactive”.

Question: Which results are given for `COc1cc(-c2ncn(/C=C\C(=O)OC(C)C)n2)cc(C(F)(F)F)c1`?
Answer: Potency [1]: inactive; Potency [2]: inactive

Question: What does the source list for `C/C=C\C1=CCCC1Nc1ncnc2ccc(-c3c(C)noc3C)cc12` (stereo not drawn)?
Answer: Potency [1]: inactive; Potency [2]: inactive

Question: Which Potency [1] does the source give for `O=S(=O)(Nc1cccc2cccnc12)c1ccc(Br)cc1` here?
Answer: The Potency was “inactive”.

Question: What about the Potency [2] of the same molecule?
Answer: The Potency was “inactive”.

Question: Which results are given for `C=Cc1nc(Nc2cc(F)cc(F)c2)nc(NC2CCCC2)n1`?
Answer: Potency [1]: inactive; Potency [2]: inactive

Question: How did the Potency [1] turn out when `Cc1cc(C)nc(NC(=S)N2CCN(c3ccc([N+](=O)[O-])c4cccnc34)CC2)c1` was run?
Answer: Its Potency is “inactive”.

Question: And the Potency [2]?
Answer: The Potency was “inactive”.

Question: `Oc1cccc2cc(Nc3ccccc3)cnc12` was tested. Which Potency [1] did it give?
Answer: The Potency was “inactive”.

Question: And the Potency [2]?
Answer: Its Potency is “inactive”.

Question: `C#CCOc1cccc(-c2nnc3n2N=C(c2ccc(OC)c(OCC(C)=O)c2)CS3)c1` was tested. Which Potency [1] did it give?
Answer: The Potency was “inactive”.

Question: What about the Potency [2] of the same molecule?
Answer: Its Potency is “inactive”.

Question: `O=C(OCC#CCSc1nnc(-c2ccc(F)cc2)o1)c1ccc(F)cc1` was tested. Which Potency [1] did it give?
Answer: The Potency was “inactive”.

Question: What about the Potency [2] of the same molecule?
Answer: Its Potency is “inactive”.

Question: For `O=C(Nc1nnc(-c2ccco2)o1)c1ccc(Cl)c(Cl)c1`, which Potency [1] is on record?
Answer: Its Potency is “inactive”.

Question: What about the Potency [2] of the same molecule?
Answer: The Potency was “inactive”.

Question: With `O=C1CCCC2=C1C(c1[nH]ncc1Cl)NC(=NCc1ccncc1)N2` (stereo not drawn) as the molecule, how does the Potency [1] read?
Answer: Its Potency is “inactive”.

Question: And the Potency [2]?
Answer: The Potency was “inactive”.

Question: For `CCCCCCCCn1cc(CN(CC)CC)c2cc(-c3cnc(N)nc3)ccc21`, which Potency [1] is on record?
Answer: Its Potency is “inactive”.

Question: What about the Potency [2] of the same molecule?
Answer: The Potency was “inactive”.

Question: What does the source list for `CCCCC1CCC(C(=O)Nc2ccc(S(=O)(=O)Nc3nccs3)cc2)CC1` (stereo not drawn)?
Answer: Potency [1]: inactive; Potency [2]: inactive

Question: Which Potency [1] does the source give for `Cc1ccc(NC(=O)CN2C(=O)N/C(=C\c3cccn3-c3cccc(-c4nn[nH]n4)c3)C2=O)cc1` here?
Answer: The Potency was “inactive”.

Question: And the Potency [2]?
Answer: The Potency was “inactive”.

Question: What does the source list for `COc1cccc(C2c3c(ncn(-c4ccc(Br)cc4)c3=N)Oc3ccc4ccccc4c32)c1` (stereo not drawn)?
Answer: Potency [1]: inactive; Potency [2]: inactive

Question: For `c1ccc2sc(-c3csc4c3CCNC4)nc2c1`, which Potency [1] is on record?
Answer: The Potency was “inactive”.

Question: What about the Potency [2] of the same molecule?
Answer: The Potency was “inactive”.

Question: For `CC(C)(C)OC(=O)NCc1nnc(C(C(=O)OCc2ccccc2)c2ccccc2)s1` (stereo not drawn), which Potency [1] is on record?
Answer: Its Potency is “inactive”.

Question: What about the Potency [2] of the same molecule?
Answer: The Potency was “inactive”.

Question: Which results are given for `CCC(CC)C(=O)NCCc1nc2ccccc2n1CCOc1ccc(C)cc1`?
Answer: Potency [1]: inactive; Potency [2]: inactive

Question: How did the Potency [1] turn out when `Cc1ccc(S(=O)(=O)Nc2cnccc2C(=O)Nc2nc(-c3cc4ccccc4o3)cs2)cc1` was run?
Answer: Its Potency is “inactive”.

Question: What about the Potency [2] of the same molecule?
Answer: The Potency was “inactive”.

Source: PubChem BioAssay (NCATS)
